# ST2 IL33 inh: inhibitors of human ST2 (IL1RL1) binding to IL-33, primary screen, biochemical, AlphaLISA; Interleukin-1 receptor-like 1 (Homo sapiens), Q01638; AlphaLISA ST2-Fc/biotin-IL-33 interaction, 1 h; inhibition, % for hits at 17 µM; 2.3% of 78,000 active; AID 1259354, 2018; in the data active means inhibition above about 30%
# Target sequence (Q01638 whole entry, looked up): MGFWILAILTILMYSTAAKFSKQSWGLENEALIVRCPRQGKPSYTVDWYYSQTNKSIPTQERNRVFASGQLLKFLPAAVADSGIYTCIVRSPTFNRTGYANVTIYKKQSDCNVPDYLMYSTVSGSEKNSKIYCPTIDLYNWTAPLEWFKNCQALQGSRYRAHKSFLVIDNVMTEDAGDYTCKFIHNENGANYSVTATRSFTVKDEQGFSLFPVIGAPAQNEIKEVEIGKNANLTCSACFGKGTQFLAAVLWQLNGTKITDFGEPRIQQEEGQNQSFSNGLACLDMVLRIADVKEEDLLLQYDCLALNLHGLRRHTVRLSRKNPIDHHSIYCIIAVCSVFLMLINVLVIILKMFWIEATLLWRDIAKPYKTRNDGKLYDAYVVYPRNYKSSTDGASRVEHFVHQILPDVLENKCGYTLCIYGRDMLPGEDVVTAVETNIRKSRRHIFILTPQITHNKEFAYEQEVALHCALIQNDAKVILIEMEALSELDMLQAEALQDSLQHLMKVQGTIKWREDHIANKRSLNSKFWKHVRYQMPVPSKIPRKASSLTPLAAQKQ
# Numbers without * were called inactive; i = inactive; ! = a repeat was not active. The sample as a whole holds a higher share of hits than the screen did.
SMILES,ST2 IL33 inh
COC(=O)c1nc2n(n1)C(c1cccc(Cl)c1)C(C(=O)OC1CCCCC1)=C(C)N2 (stereo not drawn),i
Oc1ccc(N=Cc2nc(-c3ccccc3)oc2O)cc1,i
O=C1CCN(C(=O)c2nn(CCc3ccccc3)c3c2CN(C(=O)Cc2cccs2)CC3)CCN1,33%*
CC(C)Cc1cc(C(=O)NC(C)c2ccccc2)no1 (stereo not drawn),i
Cc1ccc(N=Cc2c(Nc3cccc(Cl)c3)nc3c(C)cccn3c2=O)cc1,i
Cc1ccc(Nc2nc(-c3ccccc3)cs2)cc1,i
CC(C)(Oc1ccc(Cl)cc1)C(=O)N1CCc2ccccc21,i
CC(C)c1cc(C2CCCN2C(=O)c2cnn3c2CCCC3)no1 (stereo not drawn),32%*
N=c1oc2c(Cl)cc(Cl)cc2cc1C(=O)Nc1ccccc1,i
CN1CC23CN(C)CC2(C1)CN(Cc1cc2n(n1)CCNC2)C3 (stereo not drawn),i
Nc1cccc(C(=O)Nc2ccccc2Cl)c1,i
O=c1cc(-c2ccc(O)cc2)oc2c(C3OCC(O)C(O)C3O)c(O)c(C3OCC(O)C(O)C3O)c(O)c12 (stereo not drawn),i
Cn1c(=NC(=O)c2ccc(S(=O)(=O)N3CCCCC3)cc2)sc2cc(F)ccc21,i
Cc1ccc(OCC(O)CNC(C)(C)C)cc1C (stereo not drawn),i
Cc1ccn2c(Nc3ccccc3)c(-c3ccc(C)o3)nc2c1,i
COc1cccc(NC(=O)/C(C#N)=C\c2cn(Cc3ccccc3)c3ccccc23)c1,35%*
O=C1c2ccccc2C(=O)N1CN(C(=O)c1ccccc1)c1ccc(Br)cc1,i
COc1ccc(OC)c(N2C(=O)C3CCCCC3C2=O)c1 (stereo not drawn),i
COc1ccc(NC(=O)CC2CCCCC2)c([N+](=O)[O-])c1,40%*
COc1ccc(C2=Nc3ccccc3N=C(c3cc(OC)ccc3O)C2)cc1,i
O=[N+]([O-])c1ccc(S(=O)(=O)c2nc3ccccc3s2)c(Cl)c1,54%*
Cc1cccc(N=C2NC(=O)/C(=C\c3ccco3)S2)c1,31%*
CCOc1ccc(-n2c(O)c(C=NC(CO)(CO)CO)c(=O)[nH]c2=O)cc1,i
Cn1c(/C=C/c2ccc([N+](=O)[O-])o2)nc2ccc(I)cc2c1=O,i
COc1ccc(CNC(=O)C2CCC(Cn3c(=O)[nH]c4ccsc4c3=O)CC2)cc1 (stereo not drawn),i
SMILES,ST2 IL33 inh
CCc1nc2cccnc2n1C1CCN(S(=O)(=O)c2ccc(C(C)(C)C)cc2)CC1,i
NS(=O)(=O)c1ccc(NC(=O)C2CCN(C(=O)Cc3ccccc3)CC2)cc1,i
CCc1ccc(CN(C)Cc2cnc3c(-c4ccccc4)cnn3c2)nc1,i
Cc1cc(C)c(C2C(C#N)=C(N)Oc3n[nH]c(C)c32)c(C)c1 (stereo not drawn),i
O=C(Cc1ccccc1)Nc1ccc(S(=O)(=O)N2CCCC2)cc1,i
CCc1nnc(NC(=O)C(C)N2CCC(O)(CN3CCCC3)CC2)s1 (stereo not drawn),i
CC(C)(C)NC(=O)NCCc1nc2cccnc2n1Cc1ccccc1,i
CCOc1ccccc1-c1nccn1-c1cccc(N2CCCC2=O)c1,i
CC(C)N1C(=O)c2ccccc2C1C(=O)NC1CCCCCCC1 (stereo not drawn),i
CCn1c(CC2CCN(Cc3cnc(-c4ccco4)nc3)CC2)n[nH]c1=O,i
Cc1ccccc1NC1=C(N)C(=O)c2ccccc2C1=O,87%*
Cc1ccccc1N1CCN(Cc2ccco2)CC1,i
Cc1[nH]nc2c1C(c1cc(Br)cs1)C(C#N)=C(N)O2 (stereo not drawn),33%*
CCCCOc1ccc(/C=C2\N=C(c3cccc([N+](=O)[O-])c3)OC2=O)cc1,i
COc1cc(C2C(C(=O)Nc3cccc(C)n3)=C(C)NC3=C2C(=O)CCC3)cc(OC)c1OC (stereo not drawn),i
O=C(Nc1ccc(F)c(Cl)c1)c1cc(-c2ccc3c(c2)OCO3)on1,i
Cc1ccc(C2=N/C(=C\c3ccccc3)C(=O)O2)cc1[N+](=O)[O-],i
CN(C)CCN(C)[C@H]1[C@@H]2OC[C@@H](O2)[C@@H](NCc2ccc(OC(F)(F)F)cc2)[C@@H]1O,i
COc1ccc(CNc2ccc3c(c2)ncn3C)cc1OC,i
COc1cc(/C=C(\C#N)c2nc(-c3ccc(Br)cc3)cs2)ccc1O,33%*
COc1ccccc1NC(=O)C1=C(C)Nc2nc3ccccc3n2C1c1cccc(Cl)c1 (stereo not drawn),i
Cc1nonc1C(=O)N1CCCC(CCc2ccc(F)cc2)C1 (stereo not drawn),i
CCOc1cc(/C=C2/C=C(c3ccc(C)cc3)OC2=O)ccc1O,31%*
CCN1C(=O)/C(=C2/Sc3ccc(OC)cc3N2C)SC1=Nc1ccc(C(C)=O)cc1,i
OC(COc1ccc(C2C=CCC2)cc1)CN1CCCCC1 (stereo not drawn),52%*
SMILES,ST2 IL33 inh
N#C/C(=C\Nc1cccc(C(F)(F)F)c1)c1nc(-c2cc3ccccc3oc2=O)cs1,i
COCc1cc(C)nc(SCC(=O)c2ccc(Cl)cc2)c1C#N,30%*!
O=[N+]([O-])c1ccc(CN2CCN(Cc3ccccc3)CC2)o1,i
COc1ccc2cc3cc(C(=O)NCCCN4CCN(Cc5ccccc5)CC4)oc3nc2c1,i
CN(CCNC(=O)C1CCCN1c1nnc(N2CCCC2=O)s1)C1CCCCC1 (stereo not drawn),i
O=C(CNS(=O)(=O)c1cccc2nonc12)NCCc1ccccc1,i
COc1ccc(OCc2nc(C#N)c(N3CCC(C(N)=O)CC3)o2)cc1,i
C[C@@H]1O[C@@H](O[C@@H]2[C@@H](O)[C@H](OCCc3ccc(O)c(O)c3)O[C@H](CO[C@@H]3OC[C@](O)(CO)[C@H]3O)[C@H]2OC(=O)/C=C/c2ccc(O)c(O)c2)[C@H](O)[C@H](O)[C@H]1O,i
Cc1cc(C)n(-c2nc(-c3ccccc3)cc(-c3ccccc3O)n2)n1,i
CCOC(=O)c1c(N)n(-c2ccc(OCC)cc2)c2nc3ccccc3nc12,i
CCS(=O)(=O)Cc1nc2c([nH]1)CC(c1ccc(F)cc1)CNC2=O (stereo not drawn),i
O=[N+]([O-])c1ccc(N2CCN(Cc3ccoc3)CC2)cc1,i
O=C(C(Cc1ccccc1)NS(=O)(=O)c1cccs1)N1CCCCC1 (stereo not drawn),i
COc1ccc(N2CCN(c3cc(N4CCN(C)CC4)ccc3[N+](=O)[O-])CC2)cc1,44%*
COc1c(Br)cc(Br)cc1/C=C1\C(=O)N(c2ccccc2)N=C1C,i
COc1ccc(/C=C2\N=C(c3ccc(-c4ccccc4)cc3)OC2=O)cc1,i
CCSc1nc(CC(=O)N2[C@@H]3CC[C@H]2CC(O)C3)cs1 (stereo partly drawn),i
COc1ccc(CN2C[C@H](O)C[C@H]2c2nc(-c3ccc(OC(F)(F)F)cc3)no2)cc1,31%*
Fc1ccc(C2Nc3ccc(Cl)cc3C3C=CCC32)cc1 (stereo not drawn),i
O=C(CSc1ccc2nnc(-c3cccnc3)n2n1)N1CCCC(c2ccccc2)CC1 (stereo not drawn),36%*
CCNc1nc(NCC)nc(NS(=O)(=O)c2ccc(C)cc2)n1,i
O=C1NC(=Nc2ccccc2)S/C1=C/c1ccc(F)c(Br)c1,43%*
O=C(NCc1ccccc1)Nc1ccc(Cl)cc1,30%*
O=C(CSc1c2c(nc3ccccc13)CCC2)Nc1ccc2c(c1)OCCO2,i
C=CCNC(=O)c1cc(-c2ccccn2)nc2ccc(S(=O)(=O)N3CCOCC3)cc12,i
CC(=O)Oc1ccc(-c2nc3ccc(Cl)cc3c(=O)o2)cc1,i
CCC(C)N1C(=O)S/C(=C/c2ccc(C(=O)O)cc2)C1=O (stereo not drawn),i
C=CCn1c(Cc2c[nH]c3ccccc23)nnc1SCC(=O)Nc1cc(C)cc(C)c1,i

# Screening data (PubChem)
